Data published in article PMC7862700, “An all-to-all approach to the identification of sequence-specific readers for epigenetic DNA modifications on cytosine”.

Legend:
Assay in all cases: DAPPL (digital affinity profiling via proximity ligation, sequencing); 10 mM Tris-HCl pH 7.5, 50 mM NaCl, 1 mM DTT, 4% glycerol, room temperature, 30 min; GST-TFs on glutathione beads, 16-mer random dsDNA library, 0.1% formaldehyde crosslink after washing; high values mean tight binding
Details in all cases: protein: recombinant; tags: N-terminal GST; dsDNA, one strand shown
[1] = target: T1, FLI1 (Homo sapiens, UniProt Q01543 1-452)
T1 sequence: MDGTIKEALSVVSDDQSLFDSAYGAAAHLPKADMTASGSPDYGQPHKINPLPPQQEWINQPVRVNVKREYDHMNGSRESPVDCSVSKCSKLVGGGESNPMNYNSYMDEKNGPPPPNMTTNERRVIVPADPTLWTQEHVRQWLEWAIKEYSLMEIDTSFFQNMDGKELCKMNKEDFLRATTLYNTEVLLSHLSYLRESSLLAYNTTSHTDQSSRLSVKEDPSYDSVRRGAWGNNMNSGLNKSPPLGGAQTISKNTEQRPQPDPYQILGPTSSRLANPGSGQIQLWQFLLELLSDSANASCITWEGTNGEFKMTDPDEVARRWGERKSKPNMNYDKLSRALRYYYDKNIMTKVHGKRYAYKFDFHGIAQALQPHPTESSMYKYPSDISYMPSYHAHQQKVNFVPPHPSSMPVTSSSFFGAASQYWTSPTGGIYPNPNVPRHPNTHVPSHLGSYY
Method in brief: (§1)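 Pools of DNA-barcoded human transcription factors, expressed in yeast as GST fusions on glutathione beads and combined with a tag-only sample, were incubated with 200 nmole of a 16-mer random double-stranded DNA library. Incubation took 30 min at room temperature in Tris/NaCl/DTT/glycerol buffer and was followed by washing, 0.1% formaldehyde crosslinking, proximity ligation (BsaI/T4 ligase, 1 h, 37 °C), PCR amplification and sequencing on an Illumina NextSeq500. Binding signal is the ratio of a hexamer's read frequency for a factor to its frequency for the tag-only sample.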

[2] = target: T2, ELK1 (Homo sapiens, UniProt P19419 1-428)
T2 sequence: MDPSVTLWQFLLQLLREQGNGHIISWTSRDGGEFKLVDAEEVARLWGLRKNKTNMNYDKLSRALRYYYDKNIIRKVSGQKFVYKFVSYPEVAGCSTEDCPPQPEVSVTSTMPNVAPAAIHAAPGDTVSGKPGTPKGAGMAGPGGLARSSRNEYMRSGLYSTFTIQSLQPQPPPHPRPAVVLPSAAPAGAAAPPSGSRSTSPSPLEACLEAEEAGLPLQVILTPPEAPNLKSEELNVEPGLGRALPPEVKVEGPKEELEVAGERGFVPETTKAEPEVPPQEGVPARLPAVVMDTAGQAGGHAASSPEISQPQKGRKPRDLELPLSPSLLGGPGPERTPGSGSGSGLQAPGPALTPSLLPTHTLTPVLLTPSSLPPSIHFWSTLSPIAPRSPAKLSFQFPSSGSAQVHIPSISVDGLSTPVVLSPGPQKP
Method in brief: as §1

[3] = target: T3, GABPA (Homo sapiens, UniProt Q06546 1-454)
T3 sequence: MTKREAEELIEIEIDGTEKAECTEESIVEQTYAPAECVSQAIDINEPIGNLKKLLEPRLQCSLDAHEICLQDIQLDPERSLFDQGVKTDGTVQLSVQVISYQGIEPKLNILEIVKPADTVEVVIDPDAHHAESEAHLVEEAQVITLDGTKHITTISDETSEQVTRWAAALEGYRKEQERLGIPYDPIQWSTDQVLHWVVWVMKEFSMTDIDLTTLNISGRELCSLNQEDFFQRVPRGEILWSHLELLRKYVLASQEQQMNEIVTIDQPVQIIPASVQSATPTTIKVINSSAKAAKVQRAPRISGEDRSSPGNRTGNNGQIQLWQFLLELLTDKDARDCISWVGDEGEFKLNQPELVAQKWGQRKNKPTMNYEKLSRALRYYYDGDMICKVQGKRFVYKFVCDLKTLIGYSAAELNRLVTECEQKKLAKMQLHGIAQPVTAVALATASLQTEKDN
Method in brief: as §1

[4] = target: T4, ERG (Homo sapiens, UniProt P11308 1-479)
T4 sequence: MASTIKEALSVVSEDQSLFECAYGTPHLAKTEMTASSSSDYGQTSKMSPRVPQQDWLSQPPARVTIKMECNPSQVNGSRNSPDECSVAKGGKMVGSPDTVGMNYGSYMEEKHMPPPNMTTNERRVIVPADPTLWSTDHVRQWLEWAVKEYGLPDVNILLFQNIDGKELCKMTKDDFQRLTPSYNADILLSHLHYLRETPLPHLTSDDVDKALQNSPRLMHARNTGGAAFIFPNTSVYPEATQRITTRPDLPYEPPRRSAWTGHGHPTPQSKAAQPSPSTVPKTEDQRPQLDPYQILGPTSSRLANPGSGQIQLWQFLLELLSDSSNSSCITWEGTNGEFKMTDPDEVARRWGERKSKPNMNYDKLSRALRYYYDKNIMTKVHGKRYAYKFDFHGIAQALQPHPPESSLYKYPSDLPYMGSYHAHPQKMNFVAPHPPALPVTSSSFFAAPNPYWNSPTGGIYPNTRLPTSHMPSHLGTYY
Method in brief: as §1

[5] = target: ELF1 (Homo sapiens, UniProt P32519 1-619)
ELF1, sequence (P32519 whole entry): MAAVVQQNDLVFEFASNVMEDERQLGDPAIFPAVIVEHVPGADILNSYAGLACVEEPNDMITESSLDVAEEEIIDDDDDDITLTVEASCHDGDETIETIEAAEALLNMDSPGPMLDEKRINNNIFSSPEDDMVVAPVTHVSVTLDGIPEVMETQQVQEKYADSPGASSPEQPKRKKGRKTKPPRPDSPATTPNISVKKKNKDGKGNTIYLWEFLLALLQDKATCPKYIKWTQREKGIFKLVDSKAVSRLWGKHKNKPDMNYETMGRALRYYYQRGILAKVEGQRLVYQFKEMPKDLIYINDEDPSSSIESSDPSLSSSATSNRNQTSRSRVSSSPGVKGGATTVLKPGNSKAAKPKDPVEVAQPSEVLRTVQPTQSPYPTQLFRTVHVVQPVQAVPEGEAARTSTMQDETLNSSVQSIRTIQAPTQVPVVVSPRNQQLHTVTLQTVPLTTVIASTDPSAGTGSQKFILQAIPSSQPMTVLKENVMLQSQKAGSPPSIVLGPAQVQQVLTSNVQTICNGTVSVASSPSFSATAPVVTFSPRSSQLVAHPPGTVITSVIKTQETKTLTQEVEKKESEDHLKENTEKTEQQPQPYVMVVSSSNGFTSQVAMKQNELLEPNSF
Method in brief: as §1

[6] = target: T5, EHF (Homo sapiens, UniProt Q9NZC4 1-300)
T5 sequence: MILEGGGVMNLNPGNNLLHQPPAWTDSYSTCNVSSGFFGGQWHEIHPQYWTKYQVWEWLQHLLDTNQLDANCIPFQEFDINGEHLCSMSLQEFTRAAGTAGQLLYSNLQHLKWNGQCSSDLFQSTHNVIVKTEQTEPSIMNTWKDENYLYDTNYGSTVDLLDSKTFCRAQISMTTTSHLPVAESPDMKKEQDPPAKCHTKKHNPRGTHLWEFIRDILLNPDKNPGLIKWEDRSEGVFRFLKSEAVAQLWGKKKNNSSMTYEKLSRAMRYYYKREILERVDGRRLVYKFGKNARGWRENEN
Method in brief: as §1

[7] = target: SPI1 (Homo sapiens, UniProt P17947 1-270)
Method in brief: as §1

[8] = target: T6, ELK3 (Homo sapiens, UniProt P41970 1-407)
T6 sequence: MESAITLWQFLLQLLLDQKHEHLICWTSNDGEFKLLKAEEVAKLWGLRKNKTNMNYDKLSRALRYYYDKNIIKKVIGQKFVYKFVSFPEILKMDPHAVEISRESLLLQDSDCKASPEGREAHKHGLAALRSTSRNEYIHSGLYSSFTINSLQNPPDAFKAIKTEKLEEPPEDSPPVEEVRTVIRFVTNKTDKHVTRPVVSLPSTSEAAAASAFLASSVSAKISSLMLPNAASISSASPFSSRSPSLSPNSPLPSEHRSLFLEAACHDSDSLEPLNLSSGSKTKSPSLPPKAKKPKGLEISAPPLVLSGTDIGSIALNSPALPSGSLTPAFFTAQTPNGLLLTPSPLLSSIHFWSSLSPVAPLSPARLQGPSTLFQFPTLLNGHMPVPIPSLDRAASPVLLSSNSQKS
Method in brief: as §1

AAGAAG
binding signal [1]: 1.05 fold enrichment (6-mer frequency, TF over GST control) | binding signal [2]: 1.09 fold enrichment (6-mer frequency, TF over GST control) | binding signal [3]: 1.01 fold enrichment (6-mer frequency, TF over GST control) | binding signal [4]: 1.06 fold enrichment (6-mer frequency, TF over GST control) | binding signal [5]: 1.05 fold enrichment (6-mer frequency, TF over GST control) | binding signal [6]: 1.07 fold enrichment (6-mer frequency, TF over GST control) | binding signal [7]: 1.13 fold enrichment (6-mer frequency, TF over GST control) | binding signal [8]: 1.05 fold enrichment (6-mer frequency, TF over GST control)
